From PubChem
Most compounds without a hit are left out; they make up all but 18% or so of the library.
CtBP-E1A inh: qHTS Assay for Inhibitors of the CtBP/E1A Interaction; actives 0.49% (n = 340,000); activity change, % (no concentration beside the values); CtBP / adenovirus E1A interaction (AlphaScreen); AlphaScreen GST-E1A/His-CtBP binding, 1536-well; hits give low values; AID 651724, 2012; in the data active = activity change below about -65%; inconclusive = mostly about -30% to -63%
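Homogeneous bead-based format: GST-tagged E1A captured on glutathione donor beads, His-tagged CtBP on nickel acceptor beads; compounds precede bead addition by 2 h at 37 °C.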
IL-1B inflam inh: qHTS for Inhibitors of Inflammasome Signaling: IL-1-beta AlphaLISA Primary Screen; THP-1 LPS/ATP IL-1B secretion, AlphaLISA, 16 h; hits give low values; activity change, % at 57.5 µM; actives 4.7% (n = 360,000); AID 743279, 2014; in the data active = activity change below about -50%; inconclusive = mostly about -30% to -49%
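THP-1 cells pretreated 1 hr with compounds (up to 57.5 uM final), then stimulated with LPS (250 ng/mL final) plus ATP (1.25 mM final); secreted IL-1B measured by AlphaLISA after 16 hr, decreased signal indicating inhibition.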
Six1-Eya2 inh: qHTS Assay for Inhibitors of the Six1/Eya2 Interaction. Homeobox protein SIX1 (Homo sapiens) + Protein phosphatase EYA2 (Homo sapiens), …. AlphaScreen GST-Six1/His-Eya2 binding, biochemical; hits give low values. activity change, % (no concentration beside the values). actives 0.56% (n = 360,000). AID 651725, 2012; in the data active = activity change below about -65%; inconclusive = mostly about -30% to -63%
Target sequence (O00167 whole entry, looked up): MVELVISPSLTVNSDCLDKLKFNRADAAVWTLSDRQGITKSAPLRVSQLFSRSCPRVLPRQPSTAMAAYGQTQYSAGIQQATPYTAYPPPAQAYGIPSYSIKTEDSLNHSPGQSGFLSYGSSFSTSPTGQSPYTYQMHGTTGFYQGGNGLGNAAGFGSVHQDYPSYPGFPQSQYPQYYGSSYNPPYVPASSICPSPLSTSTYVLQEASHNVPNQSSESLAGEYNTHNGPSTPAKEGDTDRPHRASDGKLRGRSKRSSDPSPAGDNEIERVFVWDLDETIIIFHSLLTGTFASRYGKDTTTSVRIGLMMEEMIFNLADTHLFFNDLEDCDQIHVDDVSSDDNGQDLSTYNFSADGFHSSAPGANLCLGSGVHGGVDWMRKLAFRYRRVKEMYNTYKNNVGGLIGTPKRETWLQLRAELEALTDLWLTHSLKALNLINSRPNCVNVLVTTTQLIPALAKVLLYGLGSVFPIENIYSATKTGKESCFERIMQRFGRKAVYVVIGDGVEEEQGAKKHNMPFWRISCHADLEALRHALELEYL
Target sequence (Q15475 whole entry, looked up): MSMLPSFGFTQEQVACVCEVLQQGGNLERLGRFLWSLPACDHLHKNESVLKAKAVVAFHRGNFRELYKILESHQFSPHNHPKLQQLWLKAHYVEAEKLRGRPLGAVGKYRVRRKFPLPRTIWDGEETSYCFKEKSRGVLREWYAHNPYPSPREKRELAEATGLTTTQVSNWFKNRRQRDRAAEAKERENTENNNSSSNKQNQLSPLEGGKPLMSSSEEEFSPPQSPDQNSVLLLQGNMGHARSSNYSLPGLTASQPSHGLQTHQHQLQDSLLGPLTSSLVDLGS
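GST-Six1 + His-Eya2 (5X stock: 250/500 nM); Tris pH 8.0, 300 mM NaCl, 0.05% BSA, 0.02% Tween 20; GSH donor/Ni acceptor beads; 1 h 37 °C dark; AlphaScreen readout.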
TDP1 cell CPT: qHTS for Inhibitors of human tyrosyl-DNA phosphodiesterase 1 (TDP1): qHTS in cells in presence of CPT. chicken DT40 Tdp1-/-;hTDP1 cells + 20 nM CPT, ATP luminescence, 48 h. Potency, µM (titrated, usually from 46.2 µM), for inactives: at the highest dose activity change, negative = growth inhibition, actives largely listed as inhibitors. actives 12% (n = 420,000). AID 686979, 2013; also: potency is read from the fitted curve at half-maximal effect; nearly all actives have a fitted effect of over 55% in size
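Chicken DT40 Tdp1-/- cells complemented with human TDP1, 400 cells/well, exposed to compounds plus 20 nM camptothecin for at least 48 h at 37 C; viability read as ATP content by CellTiter-Glo luminescence.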
DT40 TDP1 no CPT: qHTS for Inhibitors of human tyrosyl-DNA phosphodiesterase 1 (TDP1): qHTS in cells in absence of CPT; DT40 Tdp1-/- hTDP1 cells, no CPT, ATP luminescence, 48 h; actives 15% (n = 420,000); Potency, µM (top dose mostly 46.2 µM), for inactives: top-dose activity change, negative = growth inhibition, usual class: inhibitors; also: potency is read from the fitted curve at half-maximal effect; nearly all actives have a fitted effect of over 55% in size
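Readout: luminescence from CellTiter-Glo after 30 min in the dark at RT. Cells: DT40 Tdp1-/- with stable hTDP1, 400/well. Exposure: compounds alone, ≥48 hr, 37 °C.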
TDP1 inh: qHTS Assay for Inhibitors of Tyrosyl-DNA Phosphodiesterase (TDP1). AID 485290, 2010. actives 0.28% (n = 350,000). Potency, µM (titrated, usually from 130 µM), without a hit: at the top dose activity change, negative = inhibition, hits mostly inhibitors. Tyrosyl-DNA phosphodiesterase 1 (Homo sapiens), Q9NUW8. recombinant TDP1, AlphaScreen DNA substrate cleavage; also: potency is read from the fitted curve at half-maximal effect; nearly all actives have a fitted effect of over 40% in size
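Steps: enzyme plus compound, 15 min RT; add biotin/phosphotyrosine-FITC oligonucleotide (15 nM final), react 5 min; add donor/acceptor beads (10 ug/ml final), 10 min; read AlphaScreen. Tdp1 at 1 nM final.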
* marks the source's active call; other numbers are inactive results; ? = inconclusive; / = no result given; [ ] = dose if it differs, or a comment. Unless noted, calls follow the shape of the dose curve; as a rule, active = well fitted curve in the direction sought with a large enough effect; inconclusive = small, poorly fitted or top-dose-only effect, or another doubt; inactive = no such curve, though single readings can be large; an effect the other way counts as inactive or inconclusive. % is scaled to controls: 0 for no effect and ±100 for the full control effect.

SMILES	CtBP-E1A inh	IL-1B inflam inh	Six1-Eya2 inh	TDP1 cell CPT	DT40 TDP1 no CPT	TDP1 inh
CCOc1ccc(CCNC(=O)c2cn(C)c3ccc(S(=O)(=O)N4CCCCCC4)cc3c2=O)cc1OCC	/	/	/	?	?	2%
COC(=O)c1ccc(NC(=O)CNC(=O)C2CCCCC2)cc1	-9	1	-15	-18%	-5%	-2%
CCN(C(=S)Nc1cc(S(=O)(=O)N2CCOCC2)ccc1Cl)c1cccc2ccccc12	5	9	-13	18µM*	?	3%
COc1ccc(OC)c(CNCc2c(C(=O)O)n(Cc3cccc(F)c3)c3cc(OC)ccc23)c1	/	/	/	?	21µM*	0%
COc1ccc(S(=O)(=O)N2CCC(C(=O)NC3(C)CCS(=O)(=O)C3)CC2)cc1OC (stereo not drawn)	-17	-3	-1	-1%	-30%	0%
Cc1cnc(CNc2nc(-c3cccc(NS(C)(=O)=O)c3)nc3ccccc23)cn1	/	/	/	-1%	-8%	/
Cc1cccc(C)c1NC(=O)c1sccc1SCc1cccc(C(F)(F)F)c1	9	?	14	16µM*	18µM*	-3%
Cc1ccccc1C(=O)Nc1ccnn1C1CCN(Cc2c(C)n(C)c3ccccc23)CC1	-14	-3	-17	-20%	-13%	/
O=c1c(O)c(-c2ccc(O)c(O)c2)oc2c(OC[C@@H]3O[C@@H](O)[C@@H](O)[C@H](O)[C@H]3O)c(O)cc(O)c12	/	/	/	-2%	-8%	/
CCC1CCc2sc(C(=O)NCC(c3ccc(OC)cc3)N3CCOCC3)cc2C1 (stereo not drawn)	/	-17	-13	23µM*	13µM*	2%
O=C(c1ccc([N+](=O)[O-])o1)N1CCOCC1	1	0	-1	-6%	?	1%
COc1cc2nc(N3CCCN(C)CC3)nc(NC3CCCCC3)c2cc1OC	/	/	/	7.9µM*	8.9µM*	/
COc1cc(C2CC(c3cccs3)=NN2C(=O)CCl)ccc1OC(F)F (stereo not drawn)	-1	-103*	6	4.6µM*	4.1µM*	6%
CCN(CC)S(=O)(=O)c1ccc2oc(C(=O)NCCCN3CCOCC3)c(C)c2c1	10	-22	0	1%	-4%	1%
Cc1ccccc1OCc1nnc(SCC(=O)Nc2ccc3nc(SCC(=O)NC(C)(C)C)sc3c2)n1C	6	-11	5	18µM*	?	-1%
Cc1ccc(OCC(=O)NCCO)c(Br)c1	7	2	20	13%	3%	-8%
CCCC[C@@H]1C[C@H]1C(NC(=O)c1cccnc1)c1ccc(Cl)cc1 (stereo partly drawn)	/	/	/	/	/	-7%
CCOC(=O)C1=C(Cc2ccc(OC)cc2)C(=O)c2ccccc2C1=O	-6	-82*	-5	4.6µM*	8.2µM*	11%
CC1CN(C(=O)Nc2ccccc2)c2ccccc2-[n+]2ccsc21 (stereo not drawn)	-7	-18	6	3.7µM*	12µM*	3%
CC(=O)c1nc2ccccc2n1CCc1ccccc1	17	58	15	-29%	-20%	-1%
COc1ccc(-c2cc3c(=O)n(CC(=O)Nc4cc(F)ccc4F)ccn3n2)cc1OC	/	/	/	-9%	-16%	-1%
CCOc1ccc(C(=O)Nc2ccc(-c3cc4ccccc4oc3=O)c(C)c2)cc1[N+](=O)[O-]	/	66	2	13µM*	12µM*	1%
Cc1ccccc1C(=O)OCc1nnc(-c2ccc(Cl)cc2)o1	23	5	16	-10%	11%	0%
COc1ccccc1N(Cc1ccccc1)S(=O)(=O)c1cccc(C(=O)Nc2ncccc2C)c1	0	-3	12	?	?	-14%
